From PubChem BioAssay (NCI)
Compounds without any hit were thinned out: in the full panel of roughly 83,000, 20% have a hit.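 The endpoint reported here, percent growth, reads 100 for growth as untreated, 0 for no net growth and -100 for all cells dead.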 The source made the active and inactive calls. Rule for the calls: active = growth percent below 10; inactive = the rest.

Key:
Experiment in all cases: NCI-60 one-dose screen, 48 h (100 = growth as untreated, 0 = no growth, -100 = all killed)
Conditions in all cases: 10 µM unless noted
DU-145 prostate = tested on: DU-145 prostate
K-562 leukemia = tested on: K-562 leukemia
MALME-3M melanoma = tested on: MALME-3M melanoma
MDA-MB-231 breast = tested on: MDA-MB-231 breast
RXF 393 renal = tested on: RXF 393 renal
SF-268 CNS = tested on: SF-268 CNS
SF-295 CNS = tested on: SF-295 CNS
SF-539 CNS = tested on: SF-539 CNS
UACC-257 melanoma = tested on: UACC-257 melanoma
M14 melanoma = tested on: M14 melanoma
HCT-15 colon = tested on: HCT-15 colon
HT29 colon = tested on: HT29 colon
SNB-75 CNS = tested on: SNB-75 CNS
SNB-19 CNS = tested on: SNB-19 CNS
U251 CNS = tested on: U251 CNS
PC-3 prostate = tested on: PC-3 prostate
SK-MEL-5 melanoma = tested on: SK-MEL-5 melanoma
UACC-62 melanoma = tested on: UACC-62 melanoma
LOX IMVI melanoma = tested on: LOX IMVI melanoma
SK-MEL-28 melanoma = tested on: SK-MEL-28 melanoma

Measured: growth

Cc1cc(Cl)cc(CN(Cc2ccccc2)Cc2c(O)ccc3ccccc23)c1O
inactive: DU-145 prostate 98.1% | K-562 leukemia 101% | MALME-3M melanoma 96.7% | MDA-MB-231 breast 100% | RXF 393 renal 109% | SF-268 CNS 90.8% | SF-295 CNS 104% | SF-539 CNS 103% | UACC-257 melanoma 100% | M14 melanoma 104% | HCT-15 colon 108% | HT29 colon 98.5% | SNB-75 CNS 94.5% | SNB-19 CNS 99.9% | U251 CNS 98.5% | PC-3 prostate 88.5% | SK-MEL-5 melanoma 95.1% | UACC-62 melanoma 89.3% | LOX IMVI melanoma 90.2% | SK-MEL-28 melanoma 113%

CC(=O)c1ccc(NC(=O)CSc2nnc(-c3cc(-c4ccc(Cl)cc4)nc4ccccc34)o2)cc1
inactive: DU-145 prostate 90% | K-562 leukemia 63% | MALME-3M melanoma 70.8% | MDA-MB-231 breast 53.7% | RXF 393 renal 87.2% | SF-268 CNS 82.4% | SF-295 CNS 88.3% | SF-539 CNS 74.2% | UACC-257 melanoma 97.5% | M14 melanoma 77.6% | HCT-15 colon 76.9% | HT29 colon 84.3% | SNB-75 CNS 82.7% | SNB-19 CNS 78% | U251 CNS 28.6% | PC-3 prostate 79.5% | SK-MEL-5 melanoma 90.5% | UACC-62 melanoma 95.7% | LOX IMVI melanoma 46.1% | SK-MEL-28 melanoma 107%

O=C(Nc1cccc(-c2cccc(F)c2)c1)C1CCN(Cc2cccc3cccnc23)CC1
inactive: DU-145 prostate 72% | MDA-MB-231 breast 37.8% | RXF 393 renal 68.6% | SF-268 CNS 56.8% | SF-295 CNS 56.1% | SF-539 CNS 69.5% | HCT-15 colon 19.5% | SNB-75 CNS 53.6% | SNB-19 CNS 77% | U251 CNS 44.4% | PC-3 prostate 51.1% | SK-MEL-5 melanoma 35.2%
active: K-562 leukemia -37.6% | MALME-3M melanoma -50% | UACC-257 melanoma -2.39% | M14 melanoma -54% | HT29 colon 0.443% | UACC-62 melanoma -44.8% | LOX IMVI melanoma 3.29% | SK-MEL-28 melanoma -40.2%

C#CCN(CCCOc1ccc(Cl)cc1Cl)CCCSC(=O)CCCCCN1/C(=C\C=C2/CCCC(/C=C/C3=[N+](CCCCCC(=O)[O-])c4ccccc4C3(C)C)=C2Cl)C(C)(C)c2ccccc21
active: K-562 leukemia 0.955% | MALME-3M melanoma -56.2% | MDA-MB-231 breast -6.25% | RXF 393 renal -45.2% | SF-268 CNS 7.44% | SF-539 CNS -50.2% | HT29 colon -26.7% | U251 CNS -63.8% | SK-MEL-5 melanoma -25.7% | UACC-62 melanoma -25.8% | LOX IMVI melanoma -29.8% | SK-MEL-28 melanoma -9.83%
inactive: DU-145 prostate 47% | SF-295 CNS 53.3% | UACC-257 melanoma 30.8% | M14 melanoma 49.7% | HCT-15 colon 87.2% | SNB-75 CNS 42.4% | SNB-19 CNS 14.7% | PC-3 prostate 20.9%

c1ccc(-c2n(Cc3ccc4ccccc4n3)cc[n+]2Cc2ccc3ccccc3c2)cc1
active: K-562 leukemia 5.02% | MALME-3M melanoma -20% | MDA-MB-231 breast -6.39% | RXF 393 renal -8.14% | SF-295 CNS -7.2% | UACC-257 melanoma -27.1% | M14 melanoma -24.8% | HT29 colon -9.68% | SNB-75 CNS 3.74% | SNB-19 CNS 9.86% | U251 CNS 8.14% | PC-3 prostate 1.28% | SK-MEL-5 melanoma -95.2% | UACC-62 melanoma -46.2% | LOX IMVI melanoma -25.9% | SK-MEL-28 melanoma 0.22%
inactive: DU-145 prostate 28.2% | SF-268 CNS 20.5% | SF-539 CNS 11.5% | HCT-15 colon 70.5%

CCOC(=O)/C(=C/c1c(-c2ccccc2)[nH]c2ccccc12)C(=O)c1ccc(Cl)cc1
active: K-562 leukemia 5.66% | SF-295 CNS -15.3%
inactive: DU-145 prostate 65.9% | MALME-3M melanoma 92.8% | MDA-MB-231 breast 63% | RXF 393 renal 54.3% | SF-268 CNS 56.1% | SF-539 CNS 81.5% | UACC-257 melanoma 77.2% | M14 melanoma 39.5% | HCT-15 colon 21.2% | HT29 colon 44% | SNB-75 CNS 35% | SNB-19 CNS 79.4% | U251 CNS 50.5% | PC-3 prostate 12.5% | SK-MEL-5 melanoma 53.4% | UACC-62 melanoma 43.5% | LOX IMVI melanoma 44.3% | SK-MEL-28 melanoma 75.6%

O=C(C[n+]1cccc2cc(Cl)ccc21)c1ccc2c(c1)CCCC2
inactive: DU-145 prostate 10.5% | K-562 leukemia 10.6% | RXF 393 renal 62% | SF-268 CNS 27.6% | SF-295 CNS 47.2% | M14 melanoma 32.6% | HCT-15 colon 95.5% | SNB-75 CNS 19.8% | SNB-19 CNS 23.2% | PC-3 prostate 16.1% | UACC-62 melanoma 17.3% | LOX IMVI melanoma 11.9% | SK-MEL-28 melanoma 19.8%
active: MALME-3M melanoma -30.9% | MDA-MB-231 breast 5.63% | SF-539 CNS -10.9% | UACC-257 melanoma 5.48% | HT29 colon 5.56% | U251 CNS -28.9% | SK-MEL-5 melanoma -29%

COc1cc(NC(=O)Nc2cnc(Nc3ccc(N4CCOCC4)cc3)nc2Oc2ccc(C(F)(F)F)cc2)cc(OC)c1
inactive: DU-145 prostate 118% | K-562 leukemia 95.3% | MALME-3M melanoma 118% | MDA-MB-231 breast 96.7% | RXF 393 renal 110% | SF-268 CNS 101% | SF-295 CNS 111% | SF-539 CNS 103% | UACC-257 melanoma 101% | M14 melanoma 107% | HCT-15 colon 103% | HT29 colon 95.5% | SNB-75 CNS 84.4% | SNB-19 CNS 99.5% | U251 CNS 97.3% | PC-3 prostate 93.3% | SK-MEL-5 melanoma 101% | UACC-62 melanoma 105% | LOX IMVI melanoma 95.6% | SK-MEL-28 melanoma 116%

NS(=O)(=O)c1ccc(-n2nc(-c3ccccc3)ccc2=O)cc1
inactive: DU-145 prostate 109% | K-562 leukemia 89.3% | MALME-3M melanoma 82.5% | MDA-MB-231 breast 108% | RXF 393 renal 125% | SF-268 CNS 106% | SF-295 CNS 260% | SF-539 CNS 95.3% | UACC-257 melanoma 111% | M14 melanoma 118% | HCT-15 colon 108% | HT29 colon 112% | SNB-75 CNS 114% | SNB-19 CNS 101% | U251 CNS 99.2% | PC-3 prostate 96.2% | SK-MEL-5 melanoma 109% | UACC-62 melanoma 89.6% | LOX IMVI melanoma 104% | SK-MEL-28 melanoma 104%

COc1ccc2c(c1)OC13Oc4cc(OC)ccc4C=C1CCCCC3=C2
inactive: DU-145 prostate 104% | K-562 leukemia 88.7% | MALME-3M melanoma 97.9% | MDA-MB-231 breast 93.8% | RXF 393 renal 87.5% | SF-268 CNS 90.7% | SF-295 CNS 96.8% | SF-539 CNS 98.4% | UACC-257 melanoma 78.6% | M14 melanoma 90.4% | HCT-15 colon 92.6% | HT29 colon 71.5% | SNB-75 CNS 89.8% | SNB-19 CNS 106% | U251 CNS 89.7% | PC-3 prostate 69.6% | SK-MEL-5 melanoma 91.5% | UACC-62 melanoma 89.4% | LOX IMVI melanoma 99.8% | SK-MEL-28 melanoma 111%

CC(=O)Oc1c2c(nc3c1c1ccccc1n3Cc1ccccc1)-c1ccccc1C2
inactive: DU-145 prostate 99.1% | K-562 leukemia 78.4% | MALME-3M melanoma 102% | MDA-MB-231 breast 80.4% | RXF 393 renal 116% | SF-268 CNS 93.2% | SF-295 CNS 96% | SF-539 CNS 94.5% | UACC-257 melanoma 93.2% | M14 melanoma 88.3% | HCT-15 colon 84.9% | HT29 colon 75.4% | SNB-75 CNS 75.7% | SNB-19 CNS 96.7% | U251 CNS 78.7% | PC-3 prostate 71.8% | SK-MEL-5 melanoma 83.7% | UACC-62 melanoma 70.2% | LOX IMVI melanoma 88.1% | SK-MEL-28 melanoma 100%

c1cc(CNC23CC4CC(CC(C4)C2)C3)cc(C[N+](Cc2cccc(CNC34CC5CC(CC(C5)C3)C4)c2)(Cc2cccc(CNC34CC5CC(CC(C5)C3)C4)c2)Cc2cccc(CNC34CC5CC(CC(C5)C3)C4)c2)c1 (stereo not given)
inactive: MDA-MB-231 breast 16.7% [42 µM] | SF-268 CNS 26.9% [42 µM] | SF-295 CNS 54.4% [42 µM] | SF-539 CNS 16.9% [42 µM] | UACC-257 melanoma 41.5% [42 µM] | M14 melanoma 24.3% [42 µM] | SNB-75 CNS 36.9% [42 µM] | SNB-19 CNS 31.2% [42 µM] | U251 CNS 11.6% [42 µM] | PC-3 prostate 43% [42 µM] | SK-MEL-5 melanoma 23.1% [42 µM] | UACC-62 melanoma 30.3% [42 µM] | SK-MEL-28 melanoma 51.5% [42 µM]
active: DU-145 prostate -4.07% [42 µM] | K-562 leukemia 4.99% [42 µM] | MALME-3M melanoma 6.44% [42 µM] | RXF 393 renal 4.56% [42 µM] | HCT-15 colon 3.19% [42 µM] | HT29 colon -5.66% [42 µM] | LOX IMVI melanoma -4.47% [42 µM]

Nc1ccc(C2=NN(C(=O)c3cc(-c4ccc(Cl)cc4)nc4ccccc34)C(c3ccccc3)C2)cc1 (stereo not given)
active: RXF 393 renal -3.58%
inactive: DU-145 prostate 33.2% | K-562 leukemia 15.6% | MALME-3M melanoma 52.5% | MDA-MB-231 breast 61.2% | SF-268 CNS 57.3% | SF-295 CNS 13.1% | SF-539 CNS 14.9% | UACC-257 melanoma 55.3% | M14 melanoma 16.9% | HCT-15 colon 25.5% | HT29 colon 12.2% | SNB-75 CNS 40.2% | SNB-19 CNS 34.1% | U251 CNS 40.1% | PC-3 prostate 26.8% | SK-MEL-5 melanoma 25.9% | UACC-62 melanoma 38.9% | LOX IMVI melanoma 42.5% | SK-MEL-28 melanoma 58.8%
